The record followed here is PubChem BioAssay AID651744 (Broad Institute, 2012).

The structures appear in SMILES notation. About 3,100 (55%) of roughly 5,600 compounds were called active. About 3% were inconclusive and are not listed. The set was probably picked from earlier hits. Not all results are given here. A number with no mark means an inactive call.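 The calls were made as follows: active = mean loss of cell viability signal at or above a set limit, and enough replicates individually reaching it; inconclusive = meets only the mean limit or only the replicate share; inactive = meets neither condition.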

The assay in a line: NIH/3T3 fibroblast cytotoxicity, confirmation, cytotoxicity control, cell-based, cherry-pick, single point, set 2 (AID 651744).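 Also: 0% = median of neutral control wells and 100% = median of positive control wells.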 As to conditions: NIH/3T3 viability, CellTiter-Glo ATP luminescence, 90 h; at 24.9 µM; active compounds read high. (In ATP-based viability assays light output follows the ATP content of the culture.)
Usually inhibition stands for the drop in the measured response relative to a control, in per cent. Regarding `CN1C(=O)c2cc(NC(=O)c3cnccn3)ccc2OC[C@@H]2O[C@@H](CC(=O)N[C@H]3CCN(Cc4ccccc4)C3)CC[C@H]21`, the inhibition was -12.6%. With `CC(C)CC#Cc1cnc2c(c1)C(=O)N([C@@H](C)CO)C[C@@H](C)[C@H](CN(C)C(=O)Cc1ccncc1)O2` the figure was 36.6% (active); with `COc1ccc(CN(C)C[C@H]2OCCCC[C@H](C)Oc3ccc(NC(=O)Nc4ccc5c(c4)OCO5)cc3C(=O)N([C@H](C)CO)C[C@@H]2C)cc1`, 103% (active); with `COCC#Cc1ccc([C@@H]2[C@H](CO)N3CCCCN(C(=O)CN(C)C)C[C@@H]23)cc1`, -6.74%. With `CN(C)C(=O)c1ccc(-c2ccc([C@@H]3[C@H](CO)N4CCCCN(S(C)(=O)=O)C[C@@H]34)cc2)cc1` the figure was 6.63%; with `Cc1noc(C)c1S(=O)(=O)Nc1ccc2c(c1)C(=O)N([C@@H](C)CO)C[C@@H](C)[C@H](CN(C)S(=O)(=O)c1ccc(Cl)cc1)OCCCC[C@H](C)O2`, -2.59%. The same measure for `C[C@H]1CN([C@@H](C)CO)S(=O)(=O)c2ccc(C3=CCCCC3)cc2O[C@@H]1CN(C)Cc1ccccc1`: 106% (active). With `Cc1cccc(-c2ccc([C@H]3[C@@H](CO)N4CCCCN(Cc5cncnc5)C[C@H]34)cc2)c1`, the inhibition was 102% (active). With `COc1ccc(-c2ccc3c(c2)[C@@H]2[C@@H](CCN2C(=O)Cc2ccccn2)[C@H](CO)N3C)cc1` the figure was 9.06%. As to `C[C@@H]1CN([C@H](C)CO)S(=O)(=O)c2ccc(C#CC3CCCC3)cc2O[C@@H]1CN(C)C(=O)Cc1ccncc1`, the inhibition is 85.1% (active). The same measure for `O=C(CN1CCOCC1)N1CCCCN2[C@H](CO)[C@H](c3ccc(-c4ccccc4)cc3)[C@@H]2C1`: 16.2%. The same measure for `O=C(Nc1ccccc1F)N1CCCCN2[C@H](CO)[C@@H](c3ccc(-c4cccnc4)cc3)[C@H]2C1`: 14.6%. With `COc1ccc(S(=O)(=O)Nc2ccc3c(c2)C(=O)N([C@@H](C)CO)C[C@H](C)[C@H](CN(C)Cc2ccc(C(F)(F)F)cc2)O3)cc1` the figure was 35.2% (active). For `CCCC#Cc1ccc2c(c1)O[C@H](CN(C)C(=O)CC)[C@@H](C)CN([C@H](C)CO)S2(=O)=O`, the inhibition is 48.4% (active). The same measure for `C[C@@H]1CN([C@H](C)CO)C(=O)Cc2cc(NC(=O)c3ccncc3)ccc2O[C@H]1CN(C)Cc1ccc(-c2ccccc2)cc1`: 102% (active); for `C[C@@H]1CCCCO[C@H](CN(C)C(=O)Nc2cccc3ccccc23)[C@H](C)CN([C@H](C)CO)C(=O)c2cc(NS(=O)(=O)c3cccs3)ccc2O1`: 2.06%. The same measure for `CCCNC(=O)N1[C@@H]2c3cccc(=O)n3C[C@H]1[C@H](CO)[C@H]2C(=O)NCC(F)(F)F`: -10.7%; for `C[C@@H]1CN([C@@H](C)CO)S(=O)(=O)c2ccc(C#Cc3ccc(F)cc3)cc2O[C@H]1CN(C)C(=O)NC1CCCC1`: 90.7% (active). The same measure for `COc1ccc(S(=O)(=O)N(C)C[C@H]2OCCCC[C@H](C)Oc3ccc(NS(=O)(=O)c4ccc(F)cc4)cc3C(=O)N([C@@H](C)CO)C[C@@H]2C)cc1`: -33.1%; for `COCCNC[C@@H]1[C@H](c2ccccc2)[C@H](CO)N1c1nc(C)c(C)s1`: 5.9%. For the compound `COc1cccc(S(=O)(=O)N2CCCCN3[C@H](C2)[C@H](c2ccc(C#CC(C)C)cc2)[C@@H]3CO)c1`, the inhibition is 26.4%. As for `CC(=O)N(C)C[C@@H]1[C@@H](c2ccc(-c3ccccc3F)cc2)[C@@H](CO)N1C(C)=O`, the inhibition was -5.68%. With `C[C@H](CO)N1C[C@H](C)[C@H](CN(C)Cc2ccc(C(F)(F)F)cc2)OCCCC[C@H](C)Oc2ccc(NS(=O)(=O)c3ccc(Cl)cc3)cc2C1=O` the figure was 105% (active); with `Cc1cccc(-c2ccc([C@@H]3[C@H](CO)N4CCCCN(C(=O)c5ccc6c(c5)OCO6)C[C@@H]34)cc2)c1`, 105% (active); with `C[C@H](CO)N1C[C@H](C)[C@H](CN(C)C(=O)Nc2ccc(C(F)(F)F)cc2)OCCCC[C@H](C)Oc2ccc(NC(=O)C3CCCCC3)cc2C1=O`, -9.18%. As to `CCCC#Cc1ccc2c(c1)O[C@@H](CN(C)C(=O)c1ccccc1F)[C@H](C)CN([C@H](C)CO)S2(=O)=O`, the inhibition was 24.6%. With `C[C@H](O)C#Cc1ccc([C@H]2[C@H]3CN(S(=O)(=O)Cc4ccccc4)CCCCN3[C@H]2CO)cc1` the figure was 30.3% (active). The same measure for `CCC(=O)N1CCCCN2[C@H](C1)[C@@H](c1ccc(/C=C/c3ccccc3)cc1)[C@@H]2CO`: 103% (active); for `C[C@@H]1CN([C@@H](C)CO)C(=O)c2cc(NC(=O)C3CCCCC3)ccc2O[C@@H](C)CCCCO[C@H]1CN(C)Cc1ccncc1`: -15.9%; for `O=C(Nc1ccccc1)N1CCCCN2[C@H](CO)[C@@H](c3ccc(C#Cc4ccccn4)cc3)[C@H]2C1`: 9.74%.

Regarding `O=S(=O)(c1ccccc1)N1CC[C@@H]2[C@@H](CO)Nc3ccc(-c4ccccc4F)cc3[C@@H]21`, the inhibition was 23.8%. With `COc1ccccc1-c1ccc2c(c1)O[C@@H](CN(C)C)[C@H](C)CN([C@H](C)CO)S2(=O)=O` the figure was 19.5%.

For `C[C@@H]1CCCCO[C@H](CN(C)C(=O)CCC(F)(F)F)[C@H](C)CN([C@H](C)CO)C(=O)c2cc(NS(C)(=O)=O)ccc2O1`, the inhibition was 4.09%.

Consider `Cc1ccc(S(=O)(=O)Nc2ccc3c(c2)C(=O)N([C@H](C)CO)C[C@H](C)[C@H](CN(C)Cc2ccc(Cl)c(Cl)c2)O3)cc1`, for which the inhibition is 104% (active). With `C[C@@H]1CN([C@H](C)CO)C(=O)c2cc(NS(=O)(=O)c3ccc(Cl)cc3)ccc2O[C@@H](C)CCCCO[C@H]1CN(C)Cc1ccccc1` the figure was 103% (active); with `C[C@H](CO)N1C[C@H](C)[C@H](CN(C)S(=O)(=O)c2ccccc2)Oc2ncc(-c3cccc(C(F)(F)F)c3)cc2C1=O`, 41.1% (active); with `CC(C)(O)C#Cc1ccc([C@@H]2[C@H](CO)N3CCCCN(C(=O)c4cccc(F)c4)C[C@@H]23)cc1`, 1.66%. The same measure for `C[C@@H]1CN([C@H](C)CO)C(=O)CCCn2nncc2CO[C@@H]1CN(C)Cc1ccc(C(=O)Nc2ccccc2N)cc1`: 9.3%; for `COc1cccc(S(=O)(=O)N2CCCCN3[C@H](CO)[C@H](c4ccc(C#CC5CC5)cc4)[C@H]3C2)c1`: 104% (active). As for `C[C@H](CO)N1C[C@H](C)[C@@H](CN(C)Cc2ccc(C(F)(F)F)cc2)OCCCC[C@H](C)Oc2ccc(NC(=O)C3CCCCC3)cc2C1=O`, the inhibition was 22.4%. The same measure for `C[C@@H]1CCCCO[C@@H](CN(C)Cc2ccccc2)[C@H](C)CN([C@H](C)CO)C(=O)c2cc(NC(=O)Nc3cccc4ccccc34)ccc2O1`: 105% (active); for `C[C@@H]1CN([C@@H](C)CO)C(=O)c2cc(NC(=O)Nc3cccc4ccccc34)ccc2O[C@H]1CN(C)Cc1ccc(Cl)c(Cl)c1`: 18.8%. The same measure for `C[C@@H]1CN([C@H](C)CO)C(=O)c2cc(NS(C)(=O)=O)ccc2O[C@@H](C)CCCCO[C@H]1CN(C)S(=O)(=O)c1cn(C)cn1`: -25.6%. Take `C[C@@H]1CN([C@@H](C)CO)C(=O)c2cc(NC(=O)Nc3ccc4c(c3)OCO4)ccc2O[C@@H]1CN(C)Cc1ccc(Oc2ccccc2)cc1`: the inhibition is 103% (active). For `C[C@H]1CCCCO[C@@H](CN(C)S(=O)(=O)c2cccs2)[C@@H](C)CN([C@@H](C)CO)C(=O)c2cc(NS(=O)(=O)c3ccc(Cl)cc3)ccc2O1`, the inhibition is 11.8%. As to `OC[C@@H]1Nc2ccc(-c3cccc(F)c3)cc2[C@H]2[C@@H]1CCN2Cc1ccncc1`, the inhibition is 43.3% (active). The same measure for `O=C(CN1CCOCC1)N1CCCCN2[C@@H](CO)[C@H](c3ccc(/C=C/c4ccccc4)cc3)[C@@H]2C1`: 92.5% (active); for `COCC(=O)N1CC[C@@H]2[C@@H](CO)Nc3ccc(-c4cccc(C#N)c4)cc3[C@@H]21`: 5.66%; for `O=C(Nc1ccc(-c2ccccc2)cc1)[C@H]1[C@H](CO)[C@H]2Cn3c(cccc3=O)[C@H]2N1CC1CC1`: 59.4% (active). As to `COc1cccc(S(=O)(=O)N2C[C@@H](O)COC[C@@H]3O[C@H](CC(=O)Nc4ccccc4)CC[C@H]32)c1`, the inhibition was 26.4%. With `O=C(C[C@@H]1C[C@@H]2c3cc(NC(=O)c4ccc5c(c4)OCO5)ccc3O[C@@H]2[C@@H](CO)O1)NCc1ccc(Cl)cc1` the figure was 14.5%. With `C[C@@H]1CCCCO[C@H](CN(C)C(=O)NC2CCCCC2)[C@H](C)CN([C@H](C)CO)C(=O)c2cc(NC(=O)Nc3ccc(F)cc3)ccc2O1` the figure was 1.83%; with `Cc1noc(C)c1S(=O)(=O)N(C)C[C@H]1Oc2ccc(N(C)C)cc2CC(=O)N([C@H](C)CO)C[C@@H]1C`, -3.27%. As for `CCCNC(=O)N(C)C[C@@H]1Oc2ncc(C#Cc3ccccc3F)cc2C(=O)N([C@@H](C)CO)C[C@H]1C`, the inhibition was 41.6% (active). As to `C[C@@H]1CN([C@@H](C)CO)C(=O)c2cc(C#Cc3ccccc3)cnc2O[C@H]1CN(C)C(=O)c1ccccn1`, the inhibition is 34.3% (active).
